The sample as a whole holds a higher share of hits than the screen did.
KDM4E inh – JMJD2E (human) inhibition | B2RXH2 | JMJD2E catalytic domain, FDH-coupled NADH fluorescence (FDH is formaldehyde dehydrogenase) | Potency, µM (series often up to 57.1 µM), for the others: top-dose activity change, negative = inhibition, actives largely listed as inhibitors | 1.6% of 230,000 active | AID 2147; active = well fitted inhibition curve with a large enough effect, not every such curve was filed as active; inconclusive = small, poorly fitted or top-dose-only effect, or another doubt; inactive = no such curve, though single readings can be large or run the other way;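 note: potency is the fitted concentration of half-maximal effect; 0% = wells with enzyme and -100% = buffer wells without enzyme; nearly all actives have a fitted effect of over 50% in size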
Target sequence (B2RXH2 1-337 limits assumed): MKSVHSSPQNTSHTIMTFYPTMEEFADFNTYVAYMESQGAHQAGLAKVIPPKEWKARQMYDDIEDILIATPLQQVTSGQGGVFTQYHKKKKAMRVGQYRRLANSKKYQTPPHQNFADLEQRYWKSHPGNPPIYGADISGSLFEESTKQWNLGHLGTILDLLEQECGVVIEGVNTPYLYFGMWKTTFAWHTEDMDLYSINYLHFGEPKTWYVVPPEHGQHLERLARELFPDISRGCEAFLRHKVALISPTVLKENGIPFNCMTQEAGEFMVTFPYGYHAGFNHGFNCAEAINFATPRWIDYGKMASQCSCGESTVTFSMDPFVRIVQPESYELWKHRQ
PKM2 act – activators of human pyruvate kinase M2; P14618; purified PKM2, Kinase-Glo ATP luminescence, activation; response scale: 0% is enzyme alone, no compound; Potency, µM (doses to about 57.5 µM), for the others: top-dose activation, hits mostly activators; 0.34% of 260,000 active; note: potency is the fitted concentration of half-maximal effect; % is set by controls: 0 for no effect and ±100 for the full control effect; nearly all actives have a fitted effect of over 55% in size
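ATP formation by purified human PK-M2, quantified via coupled luciferase luminescence after 1 h at room temperature with 0.1 mM ADP and 0.5 mM PEP final.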
APEX1 inh – inhibitors of human APE1 endonuclease; P27695; recombinant APE1, TAMRA/BHQ-2 abasic DNA cleavage fluorescence; Potency, µM (series often up to 65.8 µM), without a hit: at the highest dose activity change, negative = inhibition, usual class: inhibitors; 0.35% of 350,000 active;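 note: potency is the fitted concentration of half-maximal effect; plate controls were vehicle for no effect and reference inhibitor for full effect; nearly all actives have a fitted effect of over 55% in size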
Target sequence (P27695 whole entry, looked up): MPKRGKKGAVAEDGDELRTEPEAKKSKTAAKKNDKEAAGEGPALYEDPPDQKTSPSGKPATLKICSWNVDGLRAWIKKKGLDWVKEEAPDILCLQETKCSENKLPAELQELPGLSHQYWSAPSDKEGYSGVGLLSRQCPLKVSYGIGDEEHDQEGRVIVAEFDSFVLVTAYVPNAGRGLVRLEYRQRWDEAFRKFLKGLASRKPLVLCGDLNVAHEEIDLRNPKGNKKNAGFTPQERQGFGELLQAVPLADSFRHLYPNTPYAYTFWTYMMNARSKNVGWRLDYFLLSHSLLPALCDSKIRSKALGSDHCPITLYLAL
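Endonuclease cleavage of a quenched abasic-site DNA duplex (50 nM) by APE1 (0.75 nM) was tracked by TAMRA dequenching. Compounds were preincubated with enzyme 15 min at room temperature; data normalized to buffer-only and DMSO wells plus NSC13755 control.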
RECQ1 inh – inhibitors of human RECQ1 DNA helicase. 0.54% of 240,000 active. Potency, µM (top dose mostly 57.3 µM), for inactives: top-dose activity, negative = inhibition, actives largely listed as inhibitors. RECQ1 DNA unwinding, red fluorescence kinetic read. P46063;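 note: potency is the fitted concentration of half-maximal effect; plate controls were vehicle for no effect and no enzyme for full effect; nearly all actives have a fitted effect of over 30% in size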
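RECQ1T1 50 nM; forked duplex (20 bp + 30-nt ss tails) 200 nM, ATP 2 mM final; pH 8.0, 2 mM MgCl2, 2.5 ug/ml poly(dI-dC); 15 min compound preincubation; discontinuous kinetic read over 2 h at RT.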
BLM helicase inh – Bloom syndrome helicase (human) inhibition; recombinant BLM DNA unwinding, fluorescence dequenching; AID 2528; Potency, µM (series often up to 56.1 µM), without a hit: at the top dose activity change, negative = inhibition, hits mostly inhibitors; P54132; 0.2% of 350,000 active;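 note: potency is the fitted concentration of half-maximal effect; plate controls were vehicle for no effect and no enzyme for full effect; nearly all actives have a fitted effect of over 35% in size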
HeLa tox – HeLa cytotoxicity, CellTiter-Glo readout; shares compounds with PKM2 act; HeLa viability, CellTiter-Glo ATP luminescence, 24 h; activity change, negative = cytotoxicity, % at 57.5 µM; 230 tested, under 10 active; note: % of control where 0% means no effect
An asterisk follows results filed as active; i = inactive; u = inconclusive; x = not tested or not shown; [ ] = remark or other dose. Unless noted, calls come from the whole dose curve; as a rule, active = well fitted curve in the direction sought with a large enough effect; inconclusive = small, poorly fitted or top-dose-only effect, or another doubt; inactive = no such curve, though single readings can be large; an effect the other way counts as inactive or inconclusive.

SMILES | KDM4E inh | PKM2 act | APEX1 inh | RECQ1 inh | BLM helicase inh | HeLa tox
C/C=C/c1ccc2oc(-c3ccc(O)cc3)c(C)c2c1 | u | x | 0.9% | -1.7% | -13.2% | x
COc1ccc(SCC(CC(C)C)N2CCN(CCc3ccccc3)CCC2=O)cc1 (stereo not drawn) | x | x | -2.0% | i | -9.0% | x
O=c1c2ccc(Cl)cc2[nH]c(=S)n1Cc1cccnc1 | 5.7% | 3.16µM* | -0.3% | -11.3% | -1.5% | 2.6
Cc1ccc(CSC2=Nc3ccccc3C3=NC(CCC(=O)NCc4ccco4)C(=O)N23)cc1 (stereo not drawn) | u | 6.8% | -2.7% | -13.4% | -7.6% | x
Cc1cc2c(s1)c1cnn(Cc3c(F)c(F)cc(F)c3F)c(=O)c1n2C | x | x | x | x | x | 2.7
Cc1nc2ccccc2n1Cc1ccccc1 | x | 0.4% | -11.0% | x | -3.0% | x
CCC(=O)OCC(=O)[C@@]1(OC(=O)CC)[C@H](C)C[C@H]2[C@@H]3CCC4=CC(=O)C=C[C@]4(C)[C@@]3(F)[C@@H](O)C[C@@]21C | x | x | -8.5% | x | x | x
Cc1noc(C)c1-c1ccc2ncnc(N(C)Cc3ccco3)c2c1 | -18.9% | x | -0.9% | 0.9% | -1.1% | x
COc1ccc2nc(N3C(=O)CNC3=S)sc2c1 | 2.9% | -43.7% | 0.2% | -0.9% | -0.2% | x
O=c1[nH][nH]c2cc(=O)n(-c3cccc(C(F)(F)F)c3)nc12 | -6.1% | -1.4% | u | -7.8% | -7.4% | x
O=S(=O)(NC1CCN(S(=O)(=O)c2c(F)cccc2F)C1)c1ccc2c(c1)OCCO2 (stereo not drawn) | x | x | 21.9% | x | x | u
CO[Si](CCCNCCC[Si](OC)(OC)OC)(OC)OC | x | x | 13.4% | -13.9% | x | x
CNC(=O)NC(=O)CSc1ncc(C(F)(F)F)cc1Cl | -2.5% | 0.398µM* | 9.5% | -4.9% | -2.0% | -0.2
COc1ccc2[nH]cc(CCNc3nc(-c4cccnc4)nc4ccccc34)c2c1 | x | x | 11.3% | i | -2.9% | x
Cc1cc(O)c(C=O)c(O)c1C(=O)O | 2.0% | x | -0.5% | -7.4% | 3.1% | x
CS(=O)(=O)N1CCN(c2ccc([N+](=O)[O-])c(NCc3cccnc3)c2)CC1 | 2.4% | 10µM* | 20.8% | i | 2.9% | x
COCCNc1cc(N2CCN(C3CCCCC3)CC2)c2noc3c2c1C(=O)c1ccccc1-3 | x | x | x | x | -2.1% | x
N#Cc1c(-c2ccc(F)c(Br)c2)no[n+]1[O-] | x | x | 5.0% | x | x | x
CCOc1ccc2nc(N3C(=O)/C(=C/c4ccc(Cl)cc4)NC3=S)sc2c1 | 37.7% | 3.4% | 2.4% | -11.2% | 28.2µM* | x
O=S(=O)(NC1CCN(S(=O)(=O)c2c(F)cccc2F)CC1)c1ccc2c(c1)OCCO2 | x | x | -9.5% | x | x | -29.2
Cc1cc2c(s1)c1c(n2C)C(=O)N(Cc2ccccc2F)C1 | x | x | -20.6% | x | x | 12.7[23.3 µM]
COc1cccc(/C=N/NC(=O)c2cc3cc([N+](=O)[O-])ccc3s2)c1O | u | -0.7% | 2µM* | -20.1% | 15.8µM* | x
Cc1cc2c(s1)c1cnn(Cc3cccc(Cn4ncc5c6sc(C)cc6n(C)c5c4=O)c3F)c(=O)c1n2C | x | x | x | x | x | 5.7
Cc1csc2nc3cc(C(N)=O)ccc3c(=O)n12 | u | -12.1% | -3.0% | i | 6.1% | x
c1cncc(-c2csc(-c3cccnc3)n2)c1 | x | x | 22.9% | x | 2.1% | x
SMILES | KDM4E inh | PKM2 act | APEX1 inh | RECQ1 inh | BLM helicase inh | HeLa tox
COc1ccc(CNc2ccnc(-c3ccccc3CN(C)C)n2)c(OC)c1 | x | x | u | i | 3.8% | x
C/C(=N\NC(=O)CSCc1ccc([N+](=O)[O-])cc1)c1ccccc1O | 25.1µM* | -1.7% | -0.2% | -4.3% | -1.1% | x
COc1ccc(-c2nc3c(c4c2C[C@H](c2ccccc2)OC4)CN(C(=O)NCc2ccco2)CC3)c(C)c1 | -1.5%[11.4 µM] | -4.6%[11.5 µM] | -5.5%[12.4 µM] | i[11.5 µM] | -1.9%[12.4 µM] | x
COc1ccc2c(c1)C(=O)[C@@H](OC(=O)NCCOc1ccccc1)[C@H](c1ccc(OC)c(Br)c1)O2 | u | x | -4.2% | 0.5% | -2.7% | x
O=S(=O)(c1ccc2c(c1)OCCO2)C1CCN(S(=O)(=O)c2c(F)cccc2F)CC1 | x | x | x | x | x | u
CCCCCn1ncc2c3sc(C)cc3n(C)c2c1=O | x | x | x | x | x | -13.7
COc1ccc(CNC(=O)c2cc(-c3ccc(C)c(C)c3)n[nH]2)cc1 | x | x | x | x | -0.2% | x
Cn1c2ccsc2c2ncn(Cc3ccccc3F)c(=O)c21 | x | x | 21.5% | x | x | u
O=C(N/N=C/c1ccc(-c2cccc([N+](=O)[O-])c2)o1)c1ccc([N+](=O)[O-])cc1 | -7.4% | 5.8% | -0.8% | -8.7% | -3.7% | x
O=c1c(Cc2ccc(Cl)cc2)c(O)ccn1Cc1cccs1 | 1.5% | 8.4% | -2.0% | 3.3% | -1.0% | x
Cc1noc(C)c1-c1nc(NCc2ccccc2)c2ccccc2n1 | x | x | -4.0% | -2.4% | 1.6% | x
Cc1ccc(S(=O)(=O)N2CCCCC2)cc1 | x | x | 11.9% | x | -2.7% | x
Cc1c(C(=O)N(Cc2ccco2)Cc2ccccc2Cl)oc2ccc(F)cc12 | x | x | x | x | -4.1% | x
O=c1c(Cc2ccc(Cl)cc2)c(O)ccn1Cc1ccncc1 | 4.5% | 8.91µM* | -1.4% | 21.1% | 8.7% | -2.7
Cc1c(C(=O)NCc2ccc3c(c2)OCO3)oc2ccc(S(=O)(=O)N3CCCCC3)cc12 | u | 7.0% | -6.9% | -3.7% | -6.8% | x
CCOc1cc(/C=C2\SC(=S)N(C(C(=O)O)c3ccccc3)C2=O)ccc1O (stereo not drawn) | 1.2% | 3.1% | 12.1% | 6.7% | u | x
CC(C)CCCCCCNC(=S)Nc1ccc(S(=O)(=O)N2CCOCC2)cc1 | -5.0% | 6.1% | u | 39.8µM* | -4.5% | x
Cc1cc2c(s1)c1cnn(Cc3ccc(F)c(F)c3F)c(=O)c1n2C | x | x | x | x | x | -18.1

Compound activity from PubChem BioAssay.
